Screening results deposited in PubChem BioAssay by National Center for Advancing Translational Sciences (NCATS).
Rows were chosen to be rich in hits. Some 21% of all compounds tested hit in one or more screens of this group.
IL1B secr inh – inflammasome signaling inhibition, IL-1 beta readout | THP-1 LPS/ATP IL-1B secretion, AlphaLISA, 16 h; active compounds read low | activity change, % at 57.5 µM | 360,000 compounds, 4.7% hits; in the data active = activity change below about -50%; inconclusive = mostly about -30% to -49%
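Secreted IL-1B measured by AlphaLISA bead assay after 16 h compound exposure of THP-1 cells; compounds (final up to 57.5 uM) added 1 h before LPS (250 ng/mL) and ATP (1.25 mM) stimulation; lower signal means less secretion.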
Gal4-VP16 FLuc – counter-screen for ROR gamma inhibitors: Gal4-VP16 reporter | AID 2546 | Potency, µM (series often up to 53.6 µM), inactives show top-dose activity, negative = inhibition, actives largely listed as inhibitors | Drosophila S2 Gal4-VP16 UAS-luciferase, luminescence, 20 h | 310,000 compounds, 3.5% hits;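 note: Gal4-VP16 expression switched on by copper sulfate through the metallothionein promoter; potency is the fitted concentration of half-maximal effect; nearly all actives have a fitted effect of over 50% in size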
ELG1 DNA repair – ELG1-dependent DNA repair inhibition; 330,000 compounds, 2.3% hits; HEK293T ELG1-luciferase reporter, luminescence, 16 h; DNA damage induced by 5-fluorouridine; AID 504467; Potency, µM (highest dose often 46.1 µM), inactives show at the highest dose activity change, negative = inhibition, most hits filed as inhibitors; note: potency is the fitted concentration of half-maximal effect; nearly all actives have a fitted effect of over 55% in size
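Overnight (16 hr) co-exposure of 2,000 cells/well to 5-fluorouridine and compound at 37 °C preceded detection. Luciferase was quantified via ONE-Glo luminescence; loss of signal denotes inhibition.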
DT40 TDP1 no CPT – qHTS for Inhibitors of human tyrosyl-DNA phosphodiesterase 1 (TDP1): qHTS in cells in absence of CPT. DT40 Tdp1-/- hTDP1 cells, no CPT, ATP luminescence, 48 h. Potency, µM (highest dose often 46.2 µM), inactives show at the highest dose activity change, negative = growth inhibition, actives largely listed as inhibitors. 420,000 compounds, 15% hits; note: potency is the fitted concentration of half-maximal effect; nearly all actives have a fitted effect of over 55% in size
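Cells were dispensed at 400 per well, compounds added by pin tool, plates incubated ≥48 hr at 37 °C, then CellTiter-Glo added for 30 min at room temperature before luminescence reading. Line: DT40 Tdp1-/- complemented with hTDP1; camptothecin omitted.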
DT40 TDP1 CPT – growth inhibition of DT40 Tdp1-/-;hTDP1 cells with camptothecin (screen for TDP1 inhibitors) | chicken DT40 Tdp1-/-;hTDP1 cells + 20 nM CPT, ATP luminescence, 48 h | Potency, µM (titrated, usually from 46.2 µM), for inactives: at the highest dose activity change, negative = growth inhibition, most hits filed as inhibitors | 420,000 compounds, 12% hits; note: potency is the fitted concentration of half-maximal effect; nearly all actives have a fitted effect of over 55% in size
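Cell growth measured by CellTiter-Glo luminescence after a minimum 48 h, 37 C compound exposure with 20 nM CPT in Tdp1-knockout DT40 cells stably expressing hTDP1, seeded 400/well; qHTS titration format.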
RORg inh – ROR gamma (mouse) transcription inhibition. 310,000 compounds, 5.4% hits. Drosophila S2 Gal4-RORgamma UAS-luciferase reporter, 20 h. P51450. Potency, µM (titrated, usually from 53.6 µM), for inactives: at the highest dose activity change, negative = inhibition, hits mostly inhibitors; note: potency is the fitted concentration of half-maximal effect; nearly all actives have a fitted effect of over 60% in size
Target sequence (P51450 whole entry, looked up, the tested form may be a part): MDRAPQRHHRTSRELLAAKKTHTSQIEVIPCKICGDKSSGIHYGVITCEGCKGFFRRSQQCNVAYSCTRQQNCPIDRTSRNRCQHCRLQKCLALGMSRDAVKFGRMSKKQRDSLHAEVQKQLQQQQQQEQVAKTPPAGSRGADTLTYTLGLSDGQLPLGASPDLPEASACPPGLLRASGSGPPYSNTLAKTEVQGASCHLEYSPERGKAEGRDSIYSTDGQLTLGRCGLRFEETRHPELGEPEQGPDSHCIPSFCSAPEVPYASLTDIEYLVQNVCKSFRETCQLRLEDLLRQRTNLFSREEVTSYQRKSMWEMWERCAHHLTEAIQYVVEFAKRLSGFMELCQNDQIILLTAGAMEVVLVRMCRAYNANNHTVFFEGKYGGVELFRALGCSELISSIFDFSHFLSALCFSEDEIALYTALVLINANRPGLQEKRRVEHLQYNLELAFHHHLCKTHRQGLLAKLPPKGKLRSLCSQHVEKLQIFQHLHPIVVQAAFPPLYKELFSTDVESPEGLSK
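Using a luciferase readout, inhibitors were identified by reduced reporter activity in Drosophila cells coexpressing a copper-inducible Gal4–ROR gamma fusion and UAS-driven Photinus luciferase, incubated 20 hr after 700 uM copper sulfate.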
* hit, by the source's call; u = inconclusive; x = not tested or not shown; ! = not active in a repeat; [ ] = another dose, or the depositor's remark. Unless noted, calls come from the whole dose curve; as a rule, active = well fitted curve in the direction sought with a large enough effect; inconclusive = small, poorly fitted or top-dose-only effect, or another doubt; inactive = no such curve, though single readings can be large; an effect the other way counts as inactive or inconclusive. % is set by controls: 0 for no effect and ±100 for the full control effect.

SMILES | IL1B secr inh | Gal4-VP16 FLuc | ELG1 DNA repair | DT40 TDP1 no CPT | DT40 TDP1 CPT | RORg inh
COc1cc(Cl)c(C)cc1NC(=O)c1cccc(OC)c1OC | -25 | 0% | 0% | u | u | 23%
Cc1cc(OCc2cc(C(=O)NC(C)c3cnn(C)c3)no2)cc(C)c1Cl (stereo not given) | -9 | x | x | 16µM* | 18µM* | x
Cc1nc(N2CCCCC2)[nH]c(=O)c1CN(C)N=O | u | x | x | u | -17% | x
Clc1ccccc1-c1nc2nc3ccccc3nc2n1-c1ccc2c(c1)OCO2 | -10 | 3% | 15µM* | 23µM* | u | 7%
CC(CNC(=O)COc1ccc2c(c1)OCO2)c1ccccc1 (stereo not given) | -5 | x | 16% | -13% | -16% | x
Cc1ccc2c(c1)N(C(=O)CCC(=O)N1CCN(c3ccccn3)CC1)CC(C)O2 (stereo not given) | -12 | -2% | -4% | u | u | -8%
COC(=O)c1ccccc1NC(=O)CSc1nnc(-c2cccnc2)o1 | 19 | -5% | u | -6% | 5% | 27%
Cc1ccc(-n2ncc(C(=O)NCCCN3CCc4ccccc4C3)c2C2CCN(C(=O)OC(C)(C)C)CC2)c(C)c1 | x | x | x | 21µM* | 21µM* | x
O=C(N/N=C/c1ccccc1[N+](=O)[O-])C(=O)N1CCCC1 | -12 | 30% | u | -13% | 4% | 0%
CCN(CC)C(=O)c1cccc(-c2csc(C(O)c3ccco3)n2)c1 (stereo not given) | 0 | x | x | u | 21µM* | x
O=C(Nc1nc2ccccc2[nH]1)C12CC3CC(CC(C3)C1)C2 | -25 | 10µM* | u | u | u | 6.3µM*
C[C@@H]1CN([C@@H](C)CO)C(=O)CCCn2nncc2CO[C@@H]1CN(C)C(=O)Cc1ccccc1 | 19 | x | x | -28% | -11% | x
Cc1cc(SCC(=O)Nc2ccc(O)cc2)n2ncc(-c3ccccc3)c2n1 | -51* | -6% | -14% | -2% | -30% | 7%
Cc1ccc(-n2c(=O)[nH]c3c(C(N)=O)nc(C(C)C)nc32)cc1 | 70 | 2% | 5% | u | -26% | 2%
COC(=O)N1CCC2(CCN(Cc3ccccc3OC)CC2)CC1 | x | -8% | x | -4% | -1% | -17%
COc1ccc(Br)cc1-c1noc(-c2ccccc2F)n1 | 14 | 0% | 0% | 2% | -5% | 1%
O=C(O)c1ccccc1C(=O)NCc1ccccc1 | 11 | 8% | 9% | -23% | 2% | -6%
CN1CCN(c2nc(-c3ccccc3)ncc2S(=O)(=O)c2ccccc2)CC1 | -52* | 14%[10 µM] | -19% | u | -10% | -29%
COc1cccc([C@@H]2Oc3ccc(OC)cc3C[C@H]2O)c1 | x | 4% | x | x | x | 36%
Cc1ccc(-c2nn3c(C)nnc3c3ccccc23)cc1S(=O)(=O)NC(C)c1ccccc1 (stereo not given) | -3 | 2% | u | 18µM* | u | 2%
COc1ccc(-c2nc3cnc(Oc4cccc(Cl)c4)nc3n(C3CC3)c2=O)cc1 | x | 0% | x | 11% | 3% | -4%
Cc1ccc2c(C)[nH]c(=O)cc2c1 | 34 | -7% | u | 7.3µM* | 7.3µM* | 26%
CC(C)NC(=O)[C@@H]1C[C@@H](Sc2ccccn2)CN1C1CCN(C)CC1 | x | x | x | -10% | 6% | x
Cc1ccc(CCNc2nc3c(S(=O)(=O)c4ccccc4)nnn3c3ccsc23)cc1 | x | x | x | u | -22% | x
N/C(=N\NC(=O)c1cccc(F)c1)c1cc2ccccc2oc1=O | 1 | 3.5µM* | u | -8% | 0% | 1µM*
SMILES | IL1B secr inh | Gal4-VP16 FLuc | ELG1 DNA repair | DT40 TDP1 no CPT | DT40 TDP1 CPT | RORg inh
CCn1c(COc2ccccc2C)nnc1SCC(=O)O | 4 | -10% | 3% | -4% | -17% | -1%
O=C(CCNS(=O)(=O)c1ccccc1C(F)(F)F)NCCCc1ccccc1 | -3 | x | 12% | 2% | -20% | x
O=C(/C=C\c1ccc(-c2ccccc2)o1)c1ccccc1 | -92* | -26% | u | u | u | 13%
CCOC(=O)C1=C(C)N(CCCC(=O)O)C(=O)NC1c1ccccc1OS(=O)(=O)c1ccc(C)cc1 (stereo not given) | 1 | 9% | 10% | 2% | -23% | -15%
CCN(CC)c1ccc2cc(C=O)c(=O)oc2c1 | -19 | -4% | x | 18µM* | 29µM* | -11%
Cn1c(=O)c2nc(-c3ccccc3)c(-c3ccccc3)nc2n(C)c1=O | -1 | x | x | 21µM* | u | x
Cn1c(-c2ccc3ccccc3n2)[n+](C)c2ccccc21 | 29 | -2% | u | 3.7µM* | 3.3µM* | u
Cc1cccc(N2CCN(C(=O)c3cnn(-c4cccc(Cl)c4C)c3C3CCNCC3)CC2)c1C | x | x | x | 5.2µM* | 3.7µM* | x
COc1cccc(OC)c1NC(=O)c1ccc(-c2cc(Cl)ccc2Cl)o1 | -58* | x | x | u | u | x
CCN(CC)CCn1nc2c3c(cccc3c1=O)-c1ccccc1-2 | -99* | -6% | u | 0.016µM* | 0.52µM* | -10%
CCOc1cc(CNCCc2ccc(S(N)(=O)=O)cc2)cc(Cl)c1OCc1ccccc1 | -81* | u | 0% | u | 13µM* | 3%
O=C(NCCN1C(=O)S/C(=C\c2ccc(Cl)c(Cl)c2)C1=O)C1COc2ccccc2O1 (stereo not given) | -56* | 3% | -12% | u | u | 16%
COc1ccc(C(=O)NCc2nnc(SCC(=O)NO)n2Cc2ccccc2)cc1 | u | 1% | 0% | u | 18µM* | 1%
O[C@H]1C[C@H](c2ccccc2)N(Cc2cccs2)C[C@@H]1n1cc(C2CC2)nn1 | -10 | x | x | 21µM* | u | x
O=C(NCc1ccccc1)c1cc(C2CCCN(C(=O)CCc3ccccc3)C2)on1 (stereo not given) | -7 | x | x | u | -19% | x
CCOC(=O)c1ccc(NC(=O)c2sc3nc4n(c(=O)c3c2C)CCC4)cc1 | -52* | -1% | 23µM* | 18µM* | 16µM*! | 23%
CCCC1=NN(C(=O)Cc2ccc([N+](=O)[O-])cc2)C(O)(C(F)(F)F)C1 (stereo not given) | 0 | u | -9% | u | 2% | 20µM*
